Pf growth 96h = Primary qHTS for delayed death inhibitors of the malarial parasite plastid, 96 hour incubation. P. falciparum luciferase reporter growth, 96 h. 320,000 tested, 6.9% active. Potency, µM (top dose mostly 28.7 µM), hits mostly inhibitors
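Delayed-death screen, second-generation endpoint: infected erythrocytes, 2% hematocrit, 0.05% parasitemia final; 96 hours at 37 C, 5% CO2; luciferase detection reagent; luminescence decrease equals reduced growth.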
HCMV inh = qHTS Assay for inhibitors of the human cytomegalovirus (HCMV); HFF cells, HCMV-luciferase reporter, 72 h; stronger effect = lower value; activity change, negative = inhibition, % at 57.5 µM; 410,000 tested, 4.5% active; AID 1259415, 2018; in the data active = activity change below about -60%; inconclusive = no clear call, values can overlap the other calls; inactive = above about -39%
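Two compound doses tested in HFFs infected with HCMV-luciferase, MOI 1 PFU/cell, 72 h at 37C. Lysate luminescence read with OneGlo; data normalized against buffer-only and 10uM Salinomycin inhibitor controls.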
Giardia FBPA inh = qHTS Assay for Inhibitors of Fructose-1,6-bisphosphate Aldolase from Giardia Lamblia; 290,000 tested, 0.71% active; purified Giardia FBPA; A8B2U2; Potency, µM (titrated, usually from 59.6 µM), actives largely listed as inhibitors; note: nearly all actives have a fitted effect of over 55% in size
Target sequence (A8B2U2 whole entry, looked up): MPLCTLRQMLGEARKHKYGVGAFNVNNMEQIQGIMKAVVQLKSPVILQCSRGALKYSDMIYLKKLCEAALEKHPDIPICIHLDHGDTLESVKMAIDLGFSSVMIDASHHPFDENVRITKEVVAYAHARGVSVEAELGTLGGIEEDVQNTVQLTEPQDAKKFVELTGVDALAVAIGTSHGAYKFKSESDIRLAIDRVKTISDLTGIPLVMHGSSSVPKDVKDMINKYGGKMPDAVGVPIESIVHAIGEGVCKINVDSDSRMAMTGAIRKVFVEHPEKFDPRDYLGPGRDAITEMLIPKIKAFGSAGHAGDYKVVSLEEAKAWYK
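40 nM FBPA preincubated 10 min at RT with compound (up to 57.5 uM final), then substrate plus GAPDH/TPI/NAD/arsenate coupling and diaphorase/resazurin added. Fluorescence read after 20 min at RT, 525/598 nm.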
Pf growth 48h = Primary qHTS for delayed death inhibitors of the malarial parasite plastid, 48 hour incubation. P. falciparum luciferase growth in erythrocytes, 48 h. Potency, µM (top dose mostly 28.7 µM), usual class: inhibitors. 310,000 tested, 5.9% active
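Compounds are pin-transferred into medium, infected erythrocytes (2% hematocrit, 0.1% parasitemia final) are added, and plates sit one parasite generation at 37 C in 5% CO2. Detection reagent is then added and luminescence measured.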
Sm TGR block = qHTS Assay for the Inhibitors of Schistosoma Mansoni Peroxiredoxins. purified TGR, DTNB reduction, TNB absorbance 405 nm. AID 485364, 2010. 360,000 tested, 3% active. Potency, µM (titrated, usually from 114 µM), actives largely listed as inhibitors; note: nearly all actives have a fitted effect of over 60% in size
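First, TGR (20 nM dispensed) and NADPH were mixed with compound. Second, a 15 min room-temperature incubation followed. Third, further NADPH and then DTNB were added to start the reaction. Finally, TNB absorbance was monitored kinetically.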
Large screens that a line does not name were inactive. A selection: hits, their analogues and other compounds. The true share with any hit is near 14%. Unless noted, calls come from the whole dose curve; as a rule, active = well fitted curve in the direction sought with a large enough effect; inconclusive = small, poorly fitted or top-dose-only effect, or another doubt; inactive = no such curve, though single readings can be large; an effect the other way counts as inactive or inconclusive.

CC1(c2nnc(Cc3ccccc3)o2)CC(c2ccncc2)=NO1 (centres undefined)	none (no result: Pf growth 96h, Giardia FBPA inh, Pf growth 48h, Sm TGR block)
Cc1cnc(CN(C)C(=O)C2CCC(=O)N(CCc3ccc(Cl)cc3)C2)[nH]1 (centres undefined)	none (no result: Pf growth 96h, Giardia FBPA inh, Pf growth 48h, Sm TGR block)
O=C(COC(=O)c1cncc(Br)c1)NC1CCCC1	none
Cc1cc(C)cc(N2CCN(C(=O)N3CCOCC3)CC2)c1	Pf growth 96h 6.6µM
COc1ccc2c(c1)C(C)CC(C)(C)N2C(=O)Nc1ccccc1 (centres undefined)	none
CCn1c(CN2CCOCC2)nnc1SCC(=O)Nc1ccc(C(C)=O)cc1	Pf growth 96h inconclusive, Pf growth 48h inconclusive (no result: Giardia FBPA inh)
COc1cc(CN2C[C@@H](CO)O[C@@H](n3cnc4c(Nc5ccccc5)ncnc43)C2)cc(OC)c1OC	none (no result: Pf growth 96h, Giardia FBPA inh, Pf growth 48h, Sm TGR block)
O=S(=O)(Nc1ccc(O)c(Sc2nc3ccccc3s2)c1)c1ccc(F)cc1	none
CN(Cc1ccccc1)C1(CNC(=O)CCC(F)(F)F)Cc2ccccc2C1	Pf growth 96h 15µM
CCOc1ccc(NC(=O)Cn2c(CCC(=O)O)ccc2-c2ccc(C)cc2)cc1	none (no result: Pf growth 96h, Giardia FBPA inh, Pf growth 48h)
Cc1cccc2cc(CN(Cc3nnnn3C3CCCC3)C3CCCCC3)c(=O)[nH]c12	none (no result: Pf growth 96h, Giardia FBPA inh, Pf growth 48h, Sm TGR block)
O=C(NCc1ccccc1)c1cc2ccccc2oc1=O	none
COc1cccc(Cn2c(C)c(CNC3CCCCC3)c(C(=O)O)c2C)c1	HCMV inh -102 (no result: Pf growth 96h, Giardia FBPA inh, Pf growth 48h)
[O-][n+]1cccc(CO)c1	none (no result: HCMV inh, Giardia FBPA inh, Sm TGR block)
S=c1[nH]nc(-c2ccc3ccccc3n2)n1-c1cc(Cl)cc(Cl)c1	Pf growth 96h 4.1µM
Cc1cccn2cc(-c3ccc(S(=O)(=O)N4CCCCC4)cc3)nc12	Pf growth 96h 10µM
O=C(c1ccco1)N1CCN(C(=O)c2ccc(Cn3cc(Br)cn3)o2)CC1	Pf growth 96h inconclusive, Sm TGR block 39.8µM (no result: Pf growth 48h)
Cc1cc(C)n2nc(SCC(=O)N3CCN(c4ccc(F)cc4)CC3)nc2n1	Pf growth 96h 6.6µM, Pf growth 48h inconclusive (no result: Giardia FBPA inh)
CCc1ccc(NC(=O)c2noc3c2CCC3)cc1	Pf growth 96h inconclusive, HCMV inh inconclusive (no result: Pf growth 48h)
COc1cccc(CNC(=O)CN2C(=O)CCn3nc(-c4cn(C)c5ccccc45)cc32)c1OC	Sm TGR block 16µM (no result: Pf growth 96h, Giardia FBPA inh, Pf growth 48h)
CCc1ccc2[nH]c(=O)c(CN(Cc3nnnn3C3CCCC3)C3CCCCC3)cc2c1	HCMV inh inconclusive, Pf growth 48h 8.3µM
C[C@H]1[C@@H](NS(=O)(=O)c2cccc([N+](=O)[O-])c2)CC[C@@]23CCCN2C(=O)CCC[C@@H]13	none (no result: Pf growth 96h, Giardia FBPA inh, Pf growth 48h, Sm TGR block)
CC12CN3CC(C)(CN(C1)C3c1ccc3c(c1)OCO3)C2=O (centres undefined)	none
COCc1ccccc1C1=CC(=O)C[C@H](c2ccc(OC)cc2)C1	none (no result: Giardia FBPA inh)
O=C(COC(=O)/C=C/c1ccc(Br)o1)Nc1ccc2[nH]c(=O)[nH]c2c1	Sm TGR block inconclusive (no result: Giardia FBPA inh)
c1ccc(CNc2nnnn2-c2ccccc2)cc1	Pf growth 96h inconclusive, HCMV inh -71.8
C=CCn1c(-c2cc(-c3ccc(C)cc3)nc3ccccc23)n[nH]c1=S	Pf growth 96h inconclusive, Pf growth 48h 17µM
Nc1ccccc1C(=O)NCCCN1CCOCC1	HCMV inh -105 (no result: Pf growth 48h)
O=C(CN(C(=O)c1csnn1)c1cccc2ccccc12)NC1CCCC1	none
COC(=O)c1ccccc1NC(=O)Cn1nnc(-c2ccc3c(c2)OCO3)n1	none
Cc1cc(=O)oc2cc(O[C@@H]3O[C@H](CO)[C@@H](O)[C@H](O)[C@H]3O)ccc12	none
O=C(Oc1c(CN2CCOCC2)cc(Cl)c2cccnc12)c1cccs1	Pf growth 96h 0.74µM, HCMV inh -98, Giardia FBPA inh inconclusive, Pf growth 48h 2.6µM, Sm TGR block inconclusive
NC(=O)c1cccc(N)c1	none (no result: Pf growth 96h, HCMV inh, Pf growth 48h, Sm TGR block)
Cc1cc2oc(=O)cc(Cn3ncc(Cl)c(Cl)c3=O)c2cc1Cl	Pf growth 96h inconclusive, Pf growth 48h inconclusive, Sm TGR block 3.5µM (no result: HCMV inh)
CCC(C)C(NC(=O)c1ccccc1NC(=O)c1ccc(C)cc1)C(=O)O (centres undefined)	Pf growth 48h inconclusive

Assay outcomes from PubChem.
